# Target: C1GALT1C1
# Assay: pooled miR-30 sensor sort-seq; sequence = guide strand
# Details: shRNA
# Further: reference of the scale not given here.
row,Sequence,sensor-assay potency score (higher = more potent)
1,TTTGTTAGGAGCTTGTAGGTGA,0.841
2,TAAGTCTTTTCATTGATTCTAC,-0.486
3,TATCTGAACAACAGCCTTCTAC,-0.664
4,ATAATGACAACACACGTCCTAT,-0.903
5,TTTGGTATTAAATACATCTTTT,-0.97
6,TATCTTCTTTGTTAGGAGCTTG,-0.577
7,TACATCATCACATGCATCTGAT,-0.0617
8,TTATCTTCAGATATCTTCCAAA,-0.897
9,TTAATTGACTCAAACACTTTAA,-1.19
10,TTTTCAATGATAGCAAACGTAG,-1.07
11,TTTTCATTGATTCTACACTTAA,-1.52
12,TTTATCTTCAGATATCTTCCAA,0.63

# Target: C1QL1
# Assay: as above
# Details: shRNA
row,Sequence,sensor-assay potency score (higher = more potent)
1,TTGCACGTAAACTTGCCGCTGG,0.439
2,TCAAACTTGAGTACCTCGTAAC,-0.701
3,TAGGGGTCGCACACCATGCGGC,-0.617
4,TAGGTGAAAAAGTAGGTGCCGG,-0.205
5,TCCAGGTGCAGGATCACGCTGT,-0.765
6,TTGAGTACCTCGTAACCCTCGT,-0.551
7,TTTGCCTCCATCCAGCTTGATG,-1.62
8,TGCAGGATCACGCTGTTGCTGG,-1.19
9,TAGTTGTTGCCTAGGTTGGTGA,-1.01
10,TATAACTTTGGTCAGACGGGGC,-0.517
11,TATTTGTTGCTGTTGCCGCCGT,-0.708

# Source: the OligoGym collection
